Assays:
Assay in all cases: log2 ratio of Biotin-Ahx-Ub-VS probe labelling (fragment/DMSO); higher = less target engagement (more negative = stronger competition), active = hit call of the paper (q ≤ 0.05, log2 ratio ≤ -1)
Conditions in all cases: compound concentration: 200 uM; treatment time: 3 h
OTUD6B = target: T1, OTUD6B (UniProt Q8N6M0)
T1 sequence (whole entry): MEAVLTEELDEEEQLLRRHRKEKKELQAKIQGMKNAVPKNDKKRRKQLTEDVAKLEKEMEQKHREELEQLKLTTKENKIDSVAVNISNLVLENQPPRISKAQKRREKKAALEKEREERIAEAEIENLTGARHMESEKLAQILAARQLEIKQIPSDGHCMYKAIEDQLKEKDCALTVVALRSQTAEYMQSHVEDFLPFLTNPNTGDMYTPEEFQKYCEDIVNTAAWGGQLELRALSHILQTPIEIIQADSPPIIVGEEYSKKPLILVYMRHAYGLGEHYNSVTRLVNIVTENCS
Summary of the method: (§1)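 Triplicate samples of HEK293T lysate, 495 µg each, received fragment at 200 µM or vehicle for 3 h, followed by Biotin-Ahx-Ub-VS (0.5 µM final) for 1 h. After NeutrAvidin enrichment of labelled DUBs and LysC/trypsin digestion, peptides were run by diaPASEF LC-MS/MS. The values are average log2 fragment/vehicle ratios from global-median-normalised Spectronaut label-free quantities, tested by unpaired t-test on proteins having ≥2 unique peptides.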

OTUD7B = target: T2, OTUD7B (UniProt Q6GQQ9)
T2 sequence (whole entry): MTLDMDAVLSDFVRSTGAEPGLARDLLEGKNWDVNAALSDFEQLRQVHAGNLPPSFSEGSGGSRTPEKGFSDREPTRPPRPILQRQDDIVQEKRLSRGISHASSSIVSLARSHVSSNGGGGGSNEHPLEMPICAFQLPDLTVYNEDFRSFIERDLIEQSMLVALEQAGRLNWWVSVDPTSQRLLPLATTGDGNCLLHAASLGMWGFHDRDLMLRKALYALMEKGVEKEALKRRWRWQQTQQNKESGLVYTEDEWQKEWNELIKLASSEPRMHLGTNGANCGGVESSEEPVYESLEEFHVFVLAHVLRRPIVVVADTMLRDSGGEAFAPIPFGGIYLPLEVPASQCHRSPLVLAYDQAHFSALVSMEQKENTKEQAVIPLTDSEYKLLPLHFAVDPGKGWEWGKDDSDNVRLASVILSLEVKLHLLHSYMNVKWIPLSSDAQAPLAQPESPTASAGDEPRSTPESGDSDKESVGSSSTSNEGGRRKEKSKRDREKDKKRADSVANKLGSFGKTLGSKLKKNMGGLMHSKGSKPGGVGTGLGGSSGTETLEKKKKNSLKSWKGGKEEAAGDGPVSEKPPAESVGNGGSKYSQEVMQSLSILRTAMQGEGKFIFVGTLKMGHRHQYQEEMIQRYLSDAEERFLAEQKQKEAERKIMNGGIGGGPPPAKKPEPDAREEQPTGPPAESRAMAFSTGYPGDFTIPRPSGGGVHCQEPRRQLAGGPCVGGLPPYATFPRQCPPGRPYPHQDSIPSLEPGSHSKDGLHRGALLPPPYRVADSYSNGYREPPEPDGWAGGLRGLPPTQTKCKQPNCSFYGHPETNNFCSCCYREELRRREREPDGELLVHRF
Summary of the method: as §1

PRPF8 = PRPF8 (UniProt Q6P2Q9)
Summary of the method: as §1

PSMD7 = target: T3, PSMD7 (UniProt P51665)
T3 sequence (whole entry): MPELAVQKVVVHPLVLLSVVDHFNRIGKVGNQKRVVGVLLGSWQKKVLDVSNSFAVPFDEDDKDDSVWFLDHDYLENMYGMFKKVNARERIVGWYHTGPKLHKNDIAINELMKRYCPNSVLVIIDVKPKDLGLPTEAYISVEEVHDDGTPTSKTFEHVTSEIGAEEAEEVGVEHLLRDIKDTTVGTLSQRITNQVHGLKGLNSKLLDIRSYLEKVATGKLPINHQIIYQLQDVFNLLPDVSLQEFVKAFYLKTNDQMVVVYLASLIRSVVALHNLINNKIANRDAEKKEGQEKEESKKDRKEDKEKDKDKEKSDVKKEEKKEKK
Summary of the method: as §1

UCHL1 = UCHL1 (UniProt P09936)
Summary of the method: as §1

UCHL3 = target: T4, UCHL3 (UniProt P15374)
T4 sequence (whole entry): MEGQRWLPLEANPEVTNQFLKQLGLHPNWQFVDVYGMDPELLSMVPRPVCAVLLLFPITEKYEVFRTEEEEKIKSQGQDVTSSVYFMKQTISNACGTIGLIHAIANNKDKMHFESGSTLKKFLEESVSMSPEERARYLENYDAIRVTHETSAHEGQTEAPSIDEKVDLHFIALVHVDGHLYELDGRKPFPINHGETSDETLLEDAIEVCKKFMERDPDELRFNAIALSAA
Summary of the method: as §1

UCHL5 = target: T5, UCHL5 (UniProt Q9Y5K5)
T5 sequence (whole entry): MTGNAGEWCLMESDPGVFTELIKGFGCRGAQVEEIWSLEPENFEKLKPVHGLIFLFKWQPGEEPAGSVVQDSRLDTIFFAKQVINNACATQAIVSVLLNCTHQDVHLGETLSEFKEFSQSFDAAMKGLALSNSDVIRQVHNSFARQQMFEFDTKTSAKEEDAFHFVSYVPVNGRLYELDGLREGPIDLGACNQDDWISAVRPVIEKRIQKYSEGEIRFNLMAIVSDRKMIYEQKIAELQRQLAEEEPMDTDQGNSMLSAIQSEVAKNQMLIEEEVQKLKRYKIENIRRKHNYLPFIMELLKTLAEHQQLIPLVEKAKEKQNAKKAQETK
Summary of the method: as §1

USP10 = USP10 (UniProt Q14694)
Summary of the method: as §1

USP15 = target: T6, USP15 (UniProt Q9Y4E8)
T6 sequence (whole entry): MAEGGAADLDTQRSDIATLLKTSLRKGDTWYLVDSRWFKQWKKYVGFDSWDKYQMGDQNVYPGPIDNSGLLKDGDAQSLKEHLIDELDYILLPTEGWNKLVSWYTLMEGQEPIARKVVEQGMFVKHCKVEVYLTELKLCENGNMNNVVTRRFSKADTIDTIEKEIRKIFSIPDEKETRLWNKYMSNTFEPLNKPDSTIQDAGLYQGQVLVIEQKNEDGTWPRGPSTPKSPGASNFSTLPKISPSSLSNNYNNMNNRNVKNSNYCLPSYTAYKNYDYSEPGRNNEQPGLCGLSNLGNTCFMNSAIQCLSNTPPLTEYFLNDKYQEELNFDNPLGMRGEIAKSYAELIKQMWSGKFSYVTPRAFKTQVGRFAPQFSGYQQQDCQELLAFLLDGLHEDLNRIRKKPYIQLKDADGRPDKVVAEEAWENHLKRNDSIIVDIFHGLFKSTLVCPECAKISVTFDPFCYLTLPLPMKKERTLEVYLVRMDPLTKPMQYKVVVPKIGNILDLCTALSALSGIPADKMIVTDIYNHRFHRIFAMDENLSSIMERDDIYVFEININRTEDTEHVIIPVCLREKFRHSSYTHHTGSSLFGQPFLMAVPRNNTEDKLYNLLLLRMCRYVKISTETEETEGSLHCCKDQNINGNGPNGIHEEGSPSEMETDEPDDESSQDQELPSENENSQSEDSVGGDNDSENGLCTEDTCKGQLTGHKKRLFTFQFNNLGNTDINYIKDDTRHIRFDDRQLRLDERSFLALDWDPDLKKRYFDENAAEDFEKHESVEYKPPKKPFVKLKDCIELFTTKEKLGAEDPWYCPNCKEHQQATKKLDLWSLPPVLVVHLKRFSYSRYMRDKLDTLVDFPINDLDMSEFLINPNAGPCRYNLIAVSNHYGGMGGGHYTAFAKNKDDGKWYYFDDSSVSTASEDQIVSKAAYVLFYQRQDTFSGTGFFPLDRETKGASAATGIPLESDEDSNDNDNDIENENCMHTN
Summary of the method: as §1

USP16 = USP16 (UniProt Q9Y5T5)
Summary of the method: as §1

Measured: log2 ratio of Biotin-Ahx-Ub-VS probe labelling

Chain of USP16 (Q9Y5T5 whole entry, looked up): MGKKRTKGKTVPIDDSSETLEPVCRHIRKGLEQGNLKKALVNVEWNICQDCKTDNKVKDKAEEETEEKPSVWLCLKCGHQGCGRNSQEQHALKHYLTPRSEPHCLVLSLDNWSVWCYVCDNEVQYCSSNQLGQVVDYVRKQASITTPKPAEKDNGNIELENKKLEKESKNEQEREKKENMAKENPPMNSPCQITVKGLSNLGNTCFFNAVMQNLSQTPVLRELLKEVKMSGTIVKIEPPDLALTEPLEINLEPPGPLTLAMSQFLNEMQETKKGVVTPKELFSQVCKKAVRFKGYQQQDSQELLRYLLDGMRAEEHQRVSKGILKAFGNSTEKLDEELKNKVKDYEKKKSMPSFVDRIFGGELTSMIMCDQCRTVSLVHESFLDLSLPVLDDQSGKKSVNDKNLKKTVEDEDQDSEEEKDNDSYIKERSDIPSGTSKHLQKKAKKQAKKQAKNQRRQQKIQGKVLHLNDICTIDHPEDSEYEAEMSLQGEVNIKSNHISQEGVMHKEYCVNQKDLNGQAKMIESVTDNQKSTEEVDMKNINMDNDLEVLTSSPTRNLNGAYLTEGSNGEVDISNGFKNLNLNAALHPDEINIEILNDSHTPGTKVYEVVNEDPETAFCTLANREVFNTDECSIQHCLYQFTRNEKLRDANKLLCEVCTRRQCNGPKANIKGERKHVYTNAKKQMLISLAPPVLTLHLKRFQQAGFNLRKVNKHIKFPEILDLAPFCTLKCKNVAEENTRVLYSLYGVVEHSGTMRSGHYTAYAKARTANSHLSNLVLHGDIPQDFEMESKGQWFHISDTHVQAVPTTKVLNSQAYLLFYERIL
Chain of USP10 (Q14694 whole entry): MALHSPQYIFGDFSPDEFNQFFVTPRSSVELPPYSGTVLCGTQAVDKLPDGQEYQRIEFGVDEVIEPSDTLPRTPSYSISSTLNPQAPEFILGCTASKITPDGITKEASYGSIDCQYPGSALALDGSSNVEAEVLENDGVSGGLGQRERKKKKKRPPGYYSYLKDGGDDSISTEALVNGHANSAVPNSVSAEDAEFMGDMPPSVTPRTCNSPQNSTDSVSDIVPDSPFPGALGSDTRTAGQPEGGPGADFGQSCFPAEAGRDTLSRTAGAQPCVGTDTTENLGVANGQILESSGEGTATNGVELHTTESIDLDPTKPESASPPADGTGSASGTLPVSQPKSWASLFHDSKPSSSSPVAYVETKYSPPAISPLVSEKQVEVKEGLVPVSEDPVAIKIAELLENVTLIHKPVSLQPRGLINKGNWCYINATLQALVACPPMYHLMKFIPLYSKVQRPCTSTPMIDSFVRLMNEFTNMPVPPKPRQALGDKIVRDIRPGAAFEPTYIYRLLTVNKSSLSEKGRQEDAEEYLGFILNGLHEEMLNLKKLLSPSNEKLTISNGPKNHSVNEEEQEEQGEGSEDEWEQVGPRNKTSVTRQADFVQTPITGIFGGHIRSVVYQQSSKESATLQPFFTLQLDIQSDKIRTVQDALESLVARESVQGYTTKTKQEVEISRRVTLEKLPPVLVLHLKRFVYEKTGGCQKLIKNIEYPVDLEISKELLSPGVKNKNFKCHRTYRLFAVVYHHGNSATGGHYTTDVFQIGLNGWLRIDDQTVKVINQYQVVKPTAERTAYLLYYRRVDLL
Chain of UCHL1 (P09936 whole entry, looked up): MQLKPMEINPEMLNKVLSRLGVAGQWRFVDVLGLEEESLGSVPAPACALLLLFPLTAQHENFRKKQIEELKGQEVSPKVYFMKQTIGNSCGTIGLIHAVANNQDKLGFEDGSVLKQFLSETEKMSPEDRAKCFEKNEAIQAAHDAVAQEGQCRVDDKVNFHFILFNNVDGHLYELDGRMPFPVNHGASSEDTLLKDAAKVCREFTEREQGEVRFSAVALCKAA

O=C(CCl)N1CC2(CCOCC2)C1
inactive: OTUD6B -0.202 | OTUD7B -0.345 | PRPF8 -0.426 | PSMD7 -0.00344 | UCHL3 0.139 | UCHL5 -0.253 | USP10 -0.483 | USP15 -0.212 | USP16 -0.888
active: UCHL1 -1.21
